Assay outcomes: PubChem BioAssay, several laboratories
PrPC surface inh = inhibitors of human cell surface prion protein PrPC, primary screen, cell-based, TR-FRET | Major prion protein (Homo sapiens), P04156 | inhibition, % at 13.8 µM | TR-FRET read-out | 0.43% of 370,000 active; in the data active = inhibition above about 24%; also: 0% = median of the test wells and 100% = reference compound wells
PrP 5UTR inh = inhibition of PrP 5' UTR reporter expression; cell-based PrP 5' UTR mRNA reporter, plate reader; inhibition, % (test concentration not listed); 0.35% of 340,000 active; in the data active = inhibition above about 52%; also: 0 = median of the neutral control wells
GDH-TPI inh = GDH-TPI coupling enzyme inhibitors, primary screen, artefact control for M. tuberculosis FBA inhibitor project, biochemical, absorbance, full deck | AID 588335, 2011 | GDH-TPI coupled enzyme counterscreen, NADH absorbance | inhibition, % at 4.8 µM | 1.2% of 360,000 active; in the data active = inhibition above about 30%;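 also: 0% = DMSO wells and 100% = wells lacking the enzyme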
PfHsp40 yeast = rescue of yeast from PfHsp40 toxicity, primary screen, S. cerevisiae, ATP luminescence | S. cerevisiae expressing PfHsp40, growth rescue | growth rescue, % at 12.5 µM | 0.68% of 340,000 active | AID 504582, 2011; in the data active = growth rescue above about 28%, passing the limit was not always enough;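 also: yeast W303a lacking pdr1 and pdr3 grown in galactose medium; growth measured after three days at 30 °C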
BJeLR lethal = MLPCN primary cell-based screen for lethality selective to Ras in HRASV12 cells; 0.17% of 300,000 active; AID 1554, 2009; inhibition, % (test concentration not listed); BJeLR (HRASV12) viability, CellTiter-Glo ATP luminescence, 48 h; in the data active = inhibition above about 50%
FBA Mtb inh = Mtb FBA enzyme inhibitors, primary screen, biochemical, fluorescence, strain H37Rv | Fructose-bisphosphate aldolase (Mycobacterium tuberculosis (strain ATCC 25618 / H37Rv)), … | purified M. tuberculosis FBA, fluorescence read-out | inhibition, % at 1 µM | 2.3% of 360,000 active; in the data active = inhibition above about 27%;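 also: 0% = vehicle and 100% = reference inhibitor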
PrPC TRFRET cf = confirmation of inhibitors of cell surface human prion protein, confirmation, cell-based, TR-FRET; shares compounds with PrPC surface inh; inhibition, % at 13.8 µM; cell surface PrPC level; 65% of 1,500 active; in the data active = inhibition above about 25%
LD9 cytotox = cytotoxicity in LD9 cells, cytotoxicity control for cell surface PrPc inhibitor project, cell-based, luminescence, high throughput; inhibition, % at 13.8 µM; shares compounds with PrPC surface inh; luminescence viability; 29% of 1,500 active; AID 743201, 2013; in the data active = inhibition above about 9.5%
The depositor's hits bear a star; . = no result given. Most compounds without a hit are left out; they make up all but 4.5% or so of the library.

SMILES | PrPC surface inh | PrP 5UTR inh | GDH-TPI inh | PfHsp40 yeast | BJeLR lethal | FBA Mtb inh | PrPC TRFRET cf | LD9 cytotox
Cc1cc2cc(CNC(=O)c3ccc(S(=O)(=O)N(C)C)cc3)ccc2n1C | 54* | 5 | 21 | 1 | -9 | 4 | 36* | -4
CC(=O)c1cc(-c2ccccc2)n(CCC(=O)NC(C)(C)C)c1C | . | -14 | 6 | 0 | 5 | 4 | . | .
O=C(Cc1cccs1)NC1CCCCN(Cc2cccc(Cl)c2)C1=O (stereo not given) | 5 | . | . | . | . | . | . | .
Cc1[nH]c2ccccc2c1CCCO | 1 | . | . | . | -3 | . | . | .
CCCC/C=C1/[C@H](CC)N(C)C2=N[C@@H](c3ccccc3)CC(=O)N21 | 1 | . | . | . | . | . | . | .
CSC(=S)N/N=C/c1ccc(N(C)C)cc1 | -3 | -34 | 10 | 2 | -2 | 0 | . | .
CCOc1ccc(NC(=O)CCSc2ccc3ccccc3n2)cc1 | 62* | -25 | 6 | -1 | -10 | 1 | 60* | 3
Cc1ccc(NS(=O)(=O)c2cc(C(=O)NCc3ccccn3)ccc2Cl)cc1C | 47* | -10 | 1 | -1 | -6 | 4 | 60* | 6
Clc1ccc(N/N=C/c2cccnc2)cc1 | 25* | -37 | 12 | 6 | 1 | 4 | 17 | 2
O=C(Nc1ccc2c(c1)OCO2)c1cc(C2CCCN(C(=O)C3CCCCC3)C2)on1 (stereo not given) | 33* | . | 1 | . | . | 3 | 24 | -4
CN(CCOC(=O)c1cc2ccccc2o1)C1CN(Cc2cn(Cc3ccccc3F)nn2)S(=O)(=O)C1 (stereo not given) | 0 | . | . | . | . | . | . | .
CCOC(=O)c1c(C)n(-c2ccccc2)c2ccc(O)cc12 | 27* | -4 | -3 | -1 | 4 | -2 | -2 | -8
Cc1cc(N2CCN(C)CC2)nc2ccc(NC(=O)CCC(=O)NCCC3=CCCCC3)cc12 | 38* | -13 | 1 | 0 | . | 6 | -1 | 3
CC(C)Cc1nc(Nc2ccccc2C#N)c2nnn(Cc3ccccc3)c2n1 | 29* | -44 | 1 | 4 | -10 | -2 | 13 | 0
CCC(=O)N1CCc2cc(Br)c(S(=O)(=O)NCCCN(CC)Cc3ccccc3)cc21 | -10 | . | . | . | . | . | . | .
Cc1cc(C(=O)O)cc(S(=O)(=O)NNC(=O)c2cccs2)c1C | 42* | 11 | -4 | 1 | 0 | 3 | 3 | 3
CC(Oc1cc2oc(=O)c3c(c2cc1Cl)CCC3)C(=O)NC1CC(C)(C)NC(C)(C)C1 (stereo not given) | 0 | -12 | 16 | 1 | -3 | 5 | . | .
Cc1cc(NC(=O)COc2ccccc2)n(-c2ccccc2)n1 | -4 | -13 | 7 | -1 | 1 | 1 | . | .
Cc1nn(Cc2ccccc2)c2sc(C(=O)NCc3cccnc3)cc12 | 24* | -19 | -7 | 1 | -3 | 0 | 14 | -1
COc1ccc(C(=O)Nc2ccccc2C(=O)NC(Cc2ccc(O)cc2)C(=O)NNC(=O)c2ccc(C)cc2)cc1 (stereo not given) | 83* | 0 | -10 | 0 | -2 | -8 | 6 | -1
Cc1nnc(N2C(=O)c3cccc4cccc(c34)C2=O)s1 | -17 | -20 | 13 | 1 | -5 | 16 | . | .
CC(=O)N/C(=N/c1nc(C)cc(C)n1)Nc1cccc(C)c1C | 7 | 16 | 5 | 1 | -6 | -2 | . | .
COc1cccc2sc3ccc(C#Cc4ccc(N)cc4)cc3c(=O)c12 | 20 | -5 | 19 | -1 | -1 | 1 | . | .
O=C(Nc1ccc2c(c1)OCO2)c1cc(C2CCCCN2S(=O)(=O)c2ccccc2)on1 (stereo not given) | 47* | . | 11 | . | . | 5 | 40* | 0
CC1(C)Cc2c(c(-c3ccco3)[nH]c(=O)c2C#N)CO1 | 1 | -12 | 13 | 1 | 6 | 14 | . | .
SMILES | PrPC surface inh | PrP 5UTR inh | GDH-TPI inh | PfHsp40 yeast | BJeLR lethal | FBA Mtb inh | PrPC TRFRET cf | LD9 cytotox
N#CCC(=O)NNc1c([N+](=O)[O-])cc(C(F)(F)F)cc1[N+](=O)[O-] | -60 | -19 | 2 | 0 | 5 | -2 | . | .
CC1CCN(c2oc(-c3ccccc3Cl)nc2C#N)CC1 | 0 | -40 | 27 | 1 | -2 | 20 | . | .
COc1cccc2sc3cc(NCCCN4CCOCC4)ccc3c(=O)c12 | 72* | -20 | 19 | 1 | . | 24 | 95* | -2
O=C(c1cc2c(s1)-c1ccccc1OC2)N1CCc2ccccc2C1 | -2 | -28 | 1 | 3 | 8 | 25 | . | .
CC(=O)c1ccc(OCc2cc(C(=O)N(C)Cc3nc4c(C)cccc4[nH]3)no2)cc1 | 27* | -16 | 3 | 2 | 2 | -3 | 26* | 0
CC(C)NC(=O)N(C)C[C@H]1Oc2ccc(NS(=O)(=O)c3ccccc3)cc2C(=O)N([C@H](C)CO)C[C@@H]1C | -1 | -8 | 6 | -1 | . | 2 | . | .
Cc1ccc(OCc2cc(C(=O)NCc3cn4ccccc4n3)no2)cc1C | 43* | -11 | 2 | 0 | 9 | -1 | 39* | -5
S=C(NCCc1ccccc1)N1CCn2cccc2C1c1cccnc1 (stereo not given) | 32* | -14 | 6 | -1 | -7 | 0 | 2 | -4
O=C(CCl)N1CCN(S(=O)(=O)c2ccc3c(c2)CCC3)CC1 | 0 | -10 | -5 | -1 | . | -3 | . | .
CC(NC1CCCCC1)C(O)C12CC3CC(CC(C3)C1)C2 (stereo not given) | 36* | -35 | 17 | 0 | 1 | 1 | 28* | 2
COc1ccc(NC(=O)CSc2nc3nc(-c4cccs4)cc(C(F)(F)F)c3c(=O)[nH]2)c(OC)c1 | 4 | -15 | 9 | 1 | 6 | 19 | . | .
CN(C)S(=O)(=O)c1ccc(NC(=O)CSc2ncnc3ccccc23)cc1 | 50* | -9 | 7 | 0 | 2 | 5 | 53* | -13
N#C/C(=C\c1cccn1S(=O)(=O)c1ccccc1)S(=O)(=O)c1ccc(F)cc1 | 8 | . | 8 | . | . | -3 | . | .
Cc1ccc(CNC(=O)c2ccc(S(=O)(=O)N3CCCCCC3)cc2)cc1 | 8 | . | -6 | . | . | -2 | . | .
CCOC(=O)C(C)Sc1nc(-c2ccccc2)nc2ccccc12 (stereo not given) | 84* | -9 | 2 | 4 | -5 | 1 | 109* | 3
COc1ccc(-c2csc(NC(=O)c3ccccc3NS(=O)(=O)c3ccc(F)c(F)c3)n2)cc1 | 32* | -35 | 15 | 9 | 16 | 3 | 44* | 38*
